# Assay results as given in PubChem BioAssay (Tox21).
# Records with an inconclusive call do not appear. Entries that show only a call come without a potency. A number with no mark means an inactive call. The source made the active and inactive calls. Unless noted, the call rests on the fitted dose curve; in most records, active means well fitted curve in the direction sought with a large enough effect in the repeat runs; inconclusive means weak or mixed curves; inactive means no such curve, though single readings can be large; an effect the other way counts as inactive or inconclusive.
# Legend:
# [1] = qHTS assay to identify small molecule agonists of the constitutive androstane receptor (CAR) signaling pathway - cell viability counter screen (AID 1224836); further: nearly all actives have a fitted effect of over 45% in size
# In short: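 Compound titrations (15 concentrations) went onto HepG2-CYP2B6-hCAR cells 4 h after seeding, alongside PK11195 at a final 0.75 uM; a 23 h, 37 C/5% CO2 incubation preceded CellTiter-Fluor viability measurement.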
# [2] = qHTS assay to identify small molecule antagonists of the constitutive androstane receptor (CAR) signaling pathway - cell viability counter screen (AID 1224837); further: nearly all actives have a fitted effect of over 45% in size
# In short: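 HepG2 cells stably expressing hCAR and a CYP2B6-2.2kb reporter were plated and pre-incubated 4 hr at 37 C/5% CO2, then given compounds at 15 concentrations plus 50 nM CITCO (final). After 23 hr, viability was read by CellTiter-Fluor fluorescence.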
# [3] = molecular target: Nuclear receptor subfamily 1 group I member 3 (Homo sapiens) (UniProt Q14994); assay: qHTS assay to identify small molecule antagonists of the constitutive androstane receptor (CAR) signaling pathway (AID 1224838); further: nearly all actives have a fitted effect of over 40% in size
# In short: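 HepG2 cells stably co-transfected with hCAR and a CYP2B6-2.2kb luciferase reporter were seeded 4 h before compound addition at 15 concentrations. Cells were stimulated with 50 nM CITCO (final) for 24 h at 37 C; luciferase luminescence was then read.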
# [4] = molecular target: Nuclear receptor subfamily 1 group I member 3 (Homo sapiens) (UniProt Q14994); assay: qHTS assay to identify small molecule agonists of the constitutive androstane receptor (CAR) signaling pathway (AID 1224839); further: nearly all actives have a fitted effect of over 15% in size;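 on activation: HepG2 cells stably carrying human CAR and a CYP2B6 luciferase reporter; series mostly up to about 92 µM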
# In short: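 In this screen, CAR-driven CYP2B6 promoter activity is measured by luminescence in HepG2-CYP2B6-hCAR cells after 24 h with test compounds and 0.75 uM PK11195 (final concentration).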
# [5] = qHTS assay to identify small molecule agonists of the estrogen related receptor signaling pathway with the pleiotropic PPARgamma coactivator (PGC) from Tox21 10K library (AID 1224842); further: nearly all actives have a fitted effect of over 15% in size
# In short: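 PGC/ERR reporter cell line, 2,000 cells per well, incubated 6 h at 37 C before 23 nL compound in DMSO was added. After 18 h at 37 C, One-Glo luminescence read following 30 min at room temperature.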
# [6] = molecular target: Thyrotropin receptor (Homo sapiens) (UniProt P16473); assay: qHTS assay to identify small molecule agonists of the thyroid stimulating hormone receptor (TSHR) signaling pathway (AID 1224843; calls by dose curve; further: nearly all actives have a fitted effect of over 45% in size)
# In short: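 TSHR-HEK293 cells in agonist mode, 30 min room-temperature step, then cAMP measured by competitive HTRF (cAMP-d2 with anti-cAMP cryptate) after 1 h at room temperature. Tested at 15 concentrations in triplicate.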
# [7] = qHTS assay to identify small molecule agonists of the hypoxia (HIF-1) signaling pathway - cell viability counter screen (AID 1224844; calls by dose curve; further: nearly all actives have a fitted effect of over 50% in size)
# In short: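 HRE-bla ME-180 cells in medium with 0.5% dialyzed FBS were preincubated 5 hrs at 37C, exposed to compounds for 17 hrs, then viability was read as CellTiter-Glo luminescence after 30 min at room temperature, in the reporter wells.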
# [8] = qHTS assay to identify small molecule agonists of H2AX (AID 1224845; active means well fitted activation curve with a large enough effect in the signal ratio in the repeat runs, not every such curve was filed as active; the % refers to the signal ratio)
# In short: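 Wild-type CHO-K1 cells, plated overnight, exposed 3hr at 37C to 15 concentrations (0.76% DMSO final). Lysed, then HTRF anti-pH2AX (S139) cryptate and anti-H2AX-d2 antibodies, 24 hr room temperature; 665/620 nm emission read.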
# [9] = qHTS assay to identify small molecule antagonists of the estrogen related receptor signaling pathway with the pleiotropic PPARgamma coactivator (PGC) from Tox21 10K library (AID 1224841; call rule not given here; further: actives are mostly falling curves and most rising ones were filed inactive; nearly all actives have a fitted effect of over 50% in size)
# In short: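 PGC/ERR reporter cells were seeded at 2,000 cells/well and held 6 hours at 37 C/5% CO2 before pin-tool addition of compounds in DMSO. After 18 hours at 37 C, One-Glo was added and luminescence read after 30 minutes at room temperature.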
# [10] = qHTS assay to identify small molecule antagonists of the estrogen related receptor signaling pathway with the pleiotropic PPARgamma coactivator (PGC) from Tox21 10K library - cell viability counter screen (AID 1224840; active means well fitted cell-killing curve with a large enough effect in the repeat runs, not every such curve was filed as active; further: nearly all actives have a fitted effect of over 40% in size)
# In short: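 PGC/ERR cells were seeded at 2,000 cells/well and left 6 hours at 37 C/5% CO2 before pin-tool addition of compounds in DMSO. After 17.5 hours at 37 C, CellTiter-Fluor was added and fluorescence read 30 minutes later.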
# Potency means the concentration at half of the fitted maximal effect.
# Nuclear receptor subfamily 1 group I member 3 (Homo sapiens), sequence (Q14994 whole entry, looked up): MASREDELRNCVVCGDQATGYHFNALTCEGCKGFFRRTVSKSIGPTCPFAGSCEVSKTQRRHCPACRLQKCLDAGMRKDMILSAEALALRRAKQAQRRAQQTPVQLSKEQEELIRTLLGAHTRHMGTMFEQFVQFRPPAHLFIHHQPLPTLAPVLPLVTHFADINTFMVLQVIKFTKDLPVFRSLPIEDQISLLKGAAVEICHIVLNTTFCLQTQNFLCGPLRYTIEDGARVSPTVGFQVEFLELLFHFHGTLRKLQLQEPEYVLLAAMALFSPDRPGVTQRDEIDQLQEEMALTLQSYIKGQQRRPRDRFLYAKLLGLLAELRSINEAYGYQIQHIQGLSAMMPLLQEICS
# Thyrotropin receptor (Homo sapiens), sequence (P16473 whole entry, looked up): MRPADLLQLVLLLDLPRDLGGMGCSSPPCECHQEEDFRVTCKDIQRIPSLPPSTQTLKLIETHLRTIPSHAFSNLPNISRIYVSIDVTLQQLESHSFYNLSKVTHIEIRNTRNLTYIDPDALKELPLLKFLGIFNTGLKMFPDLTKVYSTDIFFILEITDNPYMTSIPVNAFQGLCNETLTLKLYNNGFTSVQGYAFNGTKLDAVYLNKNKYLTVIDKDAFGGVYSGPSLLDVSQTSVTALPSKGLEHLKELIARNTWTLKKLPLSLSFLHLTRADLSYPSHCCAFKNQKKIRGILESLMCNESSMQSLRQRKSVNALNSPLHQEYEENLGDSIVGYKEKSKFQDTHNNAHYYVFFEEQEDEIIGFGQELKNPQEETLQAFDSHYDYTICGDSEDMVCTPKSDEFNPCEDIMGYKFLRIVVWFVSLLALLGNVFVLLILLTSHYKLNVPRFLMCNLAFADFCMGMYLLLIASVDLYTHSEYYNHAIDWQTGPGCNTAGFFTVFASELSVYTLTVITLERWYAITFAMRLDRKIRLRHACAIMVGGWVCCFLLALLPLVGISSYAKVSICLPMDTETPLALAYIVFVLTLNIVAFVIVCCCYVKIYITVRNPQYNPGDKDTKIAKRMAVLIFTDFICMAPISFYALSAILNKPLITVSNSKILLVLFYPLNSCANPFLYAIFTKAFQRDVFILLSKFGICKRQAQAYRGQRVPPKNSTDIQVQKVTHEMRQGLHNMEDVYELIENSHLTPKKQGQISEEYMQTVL
Structure (SMILES),Potency [1],Potency [2],Potency [3],Potency [4],Potency [5],Potency [6],Potency [7],activation [4],activation [6],Potency [8],Potency [9],Potency [10]
S=C(SSC(=S)N1CCCCC1)N1CCCCC1,0.841 µM (active),0.335 µM (active),0.376 µM (active),inactive,inactive,inactive,0.338 µM (active),,,,,
C[CH2][Hg][N]1C(=O)C2C(C1=O)C1(Cl)C(Cl)=C(Cl)C2(Cl)C1(Cl)Cl (centres undefined),14.6 µM (active),13 µM (active),11.6 µM (active),,,,2.33 µM (active),-23.5% [at 19 µM],-16.4% [at 19 µM],10.7 µM (active),,
CCCN(CCC)CCc1c[nH]c2ccccc12,inactive,inactive,inactive,inactive,,inactive,inactive,,,inactive,,
CN(CCCC(=O)c1cccnc1)N=O,inactive,inactive,inactive,inactive,,inactive,inactive,,,inactive,,
CCOC(=O)CC(=O)CCl,inactive,inactive,inactive,inactive,,,,,,inactive,,
CCOc1cc(C(C)(C)C)ccc1C1COC(c2c(F)cccc2F)=N1 (centres undefined),inactive,inactive,inactive,18.6 µM (active),inactive,,,,,inactive,,
CCN(CC)c1c([N+](=O)[O-])cc(C(F)(F)F)c(N)c1[N+](=O)[O-],inactive,inactive,inactive,48.6 µM (active),,13.7 µM (active),inactive,,,,,
CC(=O)Nc1ccc2c(c1)Cc1ccccc1-2,inactive,inactive,inactive,31.1 µM (active),,,inactive,,,inactive,,
Cc1ccc(C(=O)Cl)cc1,inactive,inactive,inactive,inactive,inactive,inactive,inactive,,,inactive,inactive,
Oc1ccc(C(=C(Cl)Cl)c2ccc(O)cc2)cc1,inactive,inactive,inactive,48.5 µM (active),inactive,,,,,inactive,,
ClC1=C(Cl)[C@]2(Cl)[C@H]3[C@H]([C@H]4C=C[C@H]3C4)[C@@]1(Cl)C2(Cl)Cl,inactive,inactive,inactive,13.7 µM (active),,9.69 µM (active),inactive,,,inactive,,
COC12CC[C@@]3(C[C@@H]1C(C)(O)C(C)(C)C)[C@H]1Cc4ccc(O)c5c4[C@@]3(CCN1CC1CC1)[C@H]2O5 (some centres undefined),43 µM (active),54.1 µM (active),48.2 µM (active),inactive,inactive,inactive,34.4 µM (active),,,56.3 µM (active),60.7 µM (active),
CCCCCCCCCCCCCCC(Br)C(=O)O (centres undefined),inactive,inactive,inactive,inactive,,,49 µM (active),,,inactive,,inactive
CCOP(=S)(OCC)OC(Cl)C(Cl)(Cl)Cl (centres undefined),inactive,inactive,inactive,,inactive,inactive,inactive,,,,inactive,inactive
COP(=S)(OC)Oc1cc(Cl)c(Br)cc1Cl,inactive,inactive,inactive,54.5 µM (active),,inactive,inactive,,,inactive,,
N#C/C=C/c1ccccc1,inactive,inactive,inactive,inactive,,,inactive,,,inactive,,inactive
CC(Cl)CN(C)C (centres undefined),inactive,inactive,inactive,inactive,,,,,,inactive,,inactive
CC(=O)c1cc(C(C)(C)C)cc2c1CCC2(C)C,inactive,inactive,inactive,,inactive,,inactive,,,,inactive,inactive
Fc1ccc(Oc2ccnc3cc(Cl)cc(Cl)c23)cc1,inactive,inactive,inactive,27.3 µM (active),,,,,,inactive,,inactive
Cl/C=C\CCl,inactive,inactive,inactive,inactive,inactive,inactive,inactive,,,inactive,inactive,
ClCc1ccccc1CCl,inactive,inactive,inactive,inactive,,inactive,,,,inactive,,
ClC(Cl)=C(c1ccc(Cl)cc1)c1ccc(Cl)cc1,inactive,inactive,inactive,,inactive,,,,,,inactive,inactive
O=C(Nc1ccc2[nH]ccc2c1)c1cc2cc(F)ccc2n1Cc1cccc(F)c1,inactive,61.1 µM (active),,27.3 µM (active),2.73 µM (active),,43.6 µM (active),,,inactive,inactive,
O=C(CCCN1CCC2(CC1)C(=O)NCN2c1ccccc1)c1ccc(F)cc1,5.96 µM (active),3.35 µM (active),,inactive,inactive,inactive,,,,inactive,inactive,inactive
Cc1cc(C)c(C2=C(OC(=O)CC(C)(C)C)C3(CCCC3)OC2=O)c(C)c1,inactive,inactive,,inactive,inactive,,inactive,,,inactive,inactive,inactive
COc1cc(C=O)cc2c1[C@H](COC(N)=O)[C@]1(OC(C)=O)ON2C[C@H]2[C@@H]1N2C(C)=O,0.611 µM (active),0.433 µM (active),,inactive,inactive,inactive,3.89 µM (active),,,63.5 µM (active),1.93 µM (active),inactive
COc1cc(N)c(Cl)cc1C(=O)NC1CN2CCC1CC2 (centres undefined),inactive,inactive,,inactive,,inactive,inactive,,,inactive,,inactive
O=C1C=CC(=O)c2ccccc21,54.5 µM (active),43.3 µM (active),,inactive,inactive,,11 µM (active),,,,34.4 µM (active),61.1 µM (active)
O=[N+]([O-])c1cc([N+](=O)[O-])c2ccccc2c1,inactive,inactive,,24.3 µM (active),inactive,inactive,,,,inactive,,inactive
